Shown are actives, neighbours in structure and some others; about 3.3% of the full set was active somewhere.
USP2a block = USP2a (human) protease inhibition | O75604 | USP2 core, Ub-CHOP2 coupled fluorogenic reporter, 485/531 | Potency, µM (top dose mostly 38.3 µM), usual class: inhibitors | 330,000 tested, 0.01% active
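Deubiquitinase activity read as fluorescence (485/531 nm) after Ub-CHOP2 cleavage activates the enterokinase reporter on its substrate; USP2 core 10nM, Ub-CHOP2 and substrate 25nM each, 30min compound preincubation then 60min RT; data normalized to NEM, curves fitted.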
USP1 inh = blocks the human USP1/UAF1 deubiquitinase complex; O94782; recombinant USP1/UAF1, Ub-Rhodamine cleavage fluorescence; Potency, µM (series often up to 57.1 µM), hits mostly inhibitors; 390,000 tested, 0.23% active; note: nearly all actives have a fitted effect of over 60% in size
Target sequence (O94782 whole entry, looked up): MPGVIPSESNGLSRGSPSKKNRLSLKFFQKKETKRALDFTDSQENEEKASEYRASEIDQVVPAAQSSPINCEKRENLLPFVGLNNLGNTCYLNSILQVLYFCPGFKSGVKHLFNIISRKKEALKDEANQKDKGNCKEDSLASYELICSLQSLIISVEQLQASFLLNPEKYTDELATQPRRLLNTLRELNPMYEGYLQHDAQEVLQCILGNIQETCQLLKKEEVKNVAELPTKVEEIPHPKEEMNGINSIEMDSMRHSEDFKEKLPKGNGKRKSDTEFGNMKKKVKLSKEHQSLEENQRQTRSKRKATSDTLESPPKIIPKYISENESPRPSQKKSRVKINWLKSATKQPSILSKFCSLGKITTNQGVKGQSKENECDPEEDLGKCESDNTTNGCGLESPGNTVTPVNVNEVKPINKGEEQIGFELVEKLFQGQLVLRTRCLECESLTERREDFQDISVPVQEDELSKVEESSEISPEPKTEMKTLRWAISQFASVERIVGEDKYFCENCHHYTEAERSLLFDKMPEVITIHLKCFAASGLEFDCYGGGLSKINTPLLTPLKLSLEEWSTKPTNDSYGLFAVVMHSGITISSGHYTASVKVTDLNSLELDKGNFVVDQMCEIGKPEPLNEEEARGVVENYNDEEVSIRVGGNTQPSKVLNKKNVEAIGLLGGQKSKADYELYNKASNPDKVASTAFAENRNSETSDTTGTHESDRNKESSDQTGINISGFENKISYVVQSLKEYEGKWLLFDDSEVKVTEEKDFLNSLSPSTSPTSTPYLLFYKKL
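In this screen, compounds sit with the deubiquitinase complex (1nM) for 15 min at room temperature before Ub-Rho is added at 150nM final. Fluorescence rise is then followed for 6 reads every 60 seconds.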
PLK1 PBD block = inhibitors of human PLK1 polo-box domain binding | P53350 | Plk1 PBD binding of FITC phosphopeptide, fluorescence polarization | Potency, µM, most hits filed as inhibitors | 360,000 tested, 2.8% active | AID 720504; note: series mostly up to about 57 µM; nearly all actives have a fitted effect of over 65% in size
WRN helicase inh = inhibitors of human WRN helicase; WRN helicase unwinding, fluorescent forked duplex, kinetic; 360,000 tested, 0.46% active; Potency, µM (top dose mostly 114 µM), hits mostly inhibitors; Q14191; AID 651768; note: nearly all actives have a fitted effect of over 55% in size
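WRN at 20 nM final preincubated with compound 15 min at room temperature; reaction started with 100 nM fluorophore/quencher forked duplex oligonucleotide and 2 mM ATP final. Unwinding followed kinetically by red fluorescence (ex 525, em 598 nm).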
PI5P4Ka inh = blocks human PI5P4K alpha kinase activity; PI5P4Kalpha enzyme, ADP-Glo luminescence, 60 min; active compounds read low; max response, %; 330,000 tested, 1.2% active; AID 652105; active = max response of -50% or lower; inconclusive = between -30% and -50%; inactive = -30% or higher; note: value at the top dose of about 77 µM
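Enzyme plus substrate dispensed, test compounds pinned in, then ATP (5 microM final) added. After 60 min at RT, ADP-Glo reagent 1 for 45 min and reagent 2 for 30 min preceded luminescence imaging.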
Hits are given with their value; – = inactive; ? = inconclusive; · = no result given; [ ] = another dose, or the depositor's remark. Unless noted, calls come from the whole dose curve; as a rule, active = well fitted curve in the direction sought with a large enough effect; inconclusive = small, poorly fitted or top-dose-only effect, or another doubt; inactive = no such curve, though single readings can be large; an effect the other way counts as inactive or inconclusive.

SMILES	USP2a block	USP1 inh	PLK1 PBD block	WRN helicase inh	PI5P4Ka inh
CCN(CC)c1nn2c(=O)c(C(=O)NCCc3ccc(C)cc3)cnc2s1	·	–	·	·	·
COc1ccc(OC)c(CNC(=O)c2cnc3c(C)cccn3c2=O)c1	·	–	·	·	·
COc1cc(-c2cc(C(=O)Nc3ccc(S(=O)(=O)Nc4ncccn4)cc3)c3ccccc3n2)cc(OC)c1OC	–	–	27µM	–	–
COc1ccccc1NS(=O)(=O)c1cc(NC(=O)C(C)NC(N)=O)ccc1N1CCCC1 (stereo not given)	–	–	13.4µM	–	–
CC(C)CCNC(=O)Nc1ccc2c(c1)N(Cc1ccccc1)C(=O)c1ccccc1S2	·	–	·	·	·
O=C(NNC(=S)NC1CCCCC1)c1sc2ccccc2c1Cl	–	–	21µM	–	–
CCN(CC)S(=O)(=O)c1ccc(/C=C/C(=O)OCC(=O)NCc2ccco2)cc1	–	–	–	?	-57
CCCc1cc(=O)oc2c(C)c3c(cc12)CN(CCc1ccc(Cl)cc1)CO3	·	–	·	·	·
CCc1cccc(NS(=O)(=O)c2ccc3c(c2)NC(=O)CO3)c1	–	–	–	–	–
Cc1ccc(C(=O)Nc2c(C)nc3ccccn3c2=O)cc1	·	–	·	·	·
CC1CCCCN1C(=O)COc1ccccc1F (stereo not given)	–	–	27µM	–	–
Cc1nc2ccccc2n1CCc1nc2c3ccccc3nc(SCc3ccccc3F)n2n1	·	–	·	·	·
CCOc1ccc(NC(=O)C2CCCN(S(=O)(=O)c3ccc4[nH]c(=O)ccc4c3)C2)cc1 (stereo not given)	–	–	26.7µM	–	–
CCOC(=O)/C=C1\NC(=O)CS1	–	–	–	–	–
COc1cc(C)nc(Nc2nc(C)c(C(C)=O)s2)n1	–	–	2.99µM	–	?
CC1=CSC2=NC(=O)/C(=C\c3cccn3-c3ccccc3)C(=N)N12	–	–	–	–	?
Cc1cccc(N2C(=O)C3CCCN3C2=S)c1 (stereo not given)	–	–	13.4µM	–	–
O=C1CS(=O)(=O)N(Cc2cccc(F)c2)c2ccc(Br)cc21	–	?	–	–	–
Cc1ccc(Nc2nnns2)cc1C	–	–	27µM	–	–
Cc1ccsc1C1C(C#N)=C(N)N(N(C)C)C2=C1C(=O)CCC2 (stereo not given)	–	–	–	–	–
COc1ccc(CC(=O)Nc2nc3ccccc3s2)cc1S(=O)(=O)N1CCOCC1	–	–	21µM	–	–
Cc1ccc(C)c2[nH]c(=O)c(CN(CC3CCCO3)C(=S)NCc3ccco3)cc12 (stereo not given)	–	–	–	–	–
Cc1ccc(C)c(OCC(=O)N2CCc3ccccc3C2)c1	–	–	–	–	–
COc1ccc(CCNc2nc(C)c(C(C)=O)s2)cc1OC	–	?	4.74µM	–	–
Cc1c(C(=O)N2CCCCCC2)c(S(=O)(=O)N(Cc2ccccc2)C(C)(C)C)c(C)n1C	·	–	·	·	·
SMILES	USP2a block	USP1 inh	PLK1 PBD block	WRN helicase inh	PI5P4Ka inh
CCC(CC)C(=O)Oc1c(Sc2ccccc2[N+](=O)[O-])c(C)nn1C(C)(C)C	–	–	–	–	–
CCCCN=c1scc(-c2ccc3c(c2)NC(=O)CO3)n1N=C1CCCC1	–	–	17µM	–	·
COC(=O)c1ccc(NC(=O)CN2CCCN(Cc3ccc(Cl)cc3)S2(=O)=O)cc1	·	–	·	·	·
Cc1ccc(S(=O)(=O)Nc2ccc3cc([N+](=O)[O-])ccc3c2[N+](=O)[O-])cc1	·	–	24µM	–[11.6 µM]	–
CC(C)c1ccc(-c2nnc3n(CCc4ccccc4)c(=O)c4ccccc4n23)cc1	·	–	·	·	·
Cn1nnnc1SCCCNCc1cccc(OCc2ccccc2)c1	·	–	·	·	·
CC1=C(SCCC#N)S/C(=C2\SC(C)=C(SCCC#N)S2)S1	–	–	11.9µM	–	·
CCCS(=O)(=O)c1nc(S(=O)(=O)c2ccc(C)cc2)c(N2CCOCC2)s1	–	–	–	–	–
O=C(Nc1ccccc1C(F)(F)F)N1CCC(CN2CCc3ccccc3C2)CC1	·	–	·	·	·
CCCNC(=O)NNC(=O)c1ccc(F)cc1	–	–	24µM	–	–
CCC1=NN2C(=N)/C(=C/c3cc(C)n(Cc4ccccc4)c3C)C(=O)N=C2S1	–	–	–	–	–
Cn1c(N)c(C(=O)COC(=O)C2(c3ccc(F)cc3)CCCC2)c(=O)n(C)c1=O	–	–	–	–	–
COC(=O)c1ccc(CN(Cc2ccc(OC)c(OC)c2)S(=O)(=O)c2ccc(F)c(C(=O)Nc3cc(C)ccc3C)c2)cc1	·	–	·	·	·
CCN(CC)c1nc(C#N)nc(N(CC)CC)n1	–	–	–	–	–
O=C(c1cccc(OC2CCN(Cc3ccc(F)cc3)CC2)c1)N1CCCC1	–	?	21.2µM	–	–
COc1ccc(-c2noc(CN3CCN(C(=O)c4cccs4)CC3)n2)c(OC)c1OC	–	–	21.2µM	–	–
Fc1ccccc1NC(=S)Nc1cccc2cnccc12	–	–	30µM	–	–
CC(C)=CCC12Oc3cc(O)ccc3C1(O)Oc1cc(O)c([C@H]3C=C(C)CC(c4ccc(O)cc4O)[C@H]3C(=O)c3ccc(O)cc3O)c(O)c1C2=O (stereo not given in full)	·	–	–	–	-91.5
Cc1cccc(N2C(=O)/C(=C\c3ccc(C(=O)O)cc3)c3ccccc3C2=O)c1	–	?	6.7µM	–	–
CCc1ccc(OCC(=O)Nc2ccc(Cl)c(-c3nc4ncccc4o3)c2)cc1	·	–	·	·	·
CCc1c(C)sc(NC(=O)Cn2nc(C(F)(F)F)c3c2CCCC3)c1C#N	–	–	21µM	–	–
C#CCOCCOCCOCCNc1nc(N2CCOCC2)nc(N2CCN(C(=O)CCCCCCCCCCNC(=O)[C@@H](CCSC)n3cc(CCO)nn3)CC2)n1	–	–	–	–	–
COc1cc2c(cc1OC)CN(C(=S)NC(=O)c1ccccc1)CC2	–	–	24µM	–	–
CCOc1ccc(C2C(C(N)=O)=C(C)Nc3nc(-c4ccc(OC)cc4)nn32)cc1 (stereo not given)	·	–	·	·	·
COc1ccc(NC(=O)COC(C)=O)cc1Cl	–	–	27µM	–	–
SMILES	USP2a block	USP1 inh	PLK1 PBD block	WRN helicase inh	PI5P4Ka inh
O=C(CCc1cn(Cc2ccccc2F)c2ccccc12)NCc1ccc(Cl)cc1	·	–	·	·	·
CCCC(=O)Nc1cccc(OCc2cc(=O)n3cccc(C)c3n2)c1	·	–	·	·	·
COc1ccc(NC(C)=O)cc1NC(=O)C1(c2cccs2)CCOCC1	·	–	·	·	·
COc1ccccc1OCCCOc1ccc(/C=C2\SC(=O)NC2=O)cc1OC	–	–	?	?	–
COc1cc2ccccc2cc1C(=O)N1CCN(c2nc3ccc(F)cc3s2)CC1	·	–	·	·	·
O=C(CSc1ccc(Br)c2cccc(Cl)c12)Nc1ccc(S(=O)(=O)Nc2nccs2)cc1	?	–	?	35µM	?
CCCN(CC(=O)Nc1ccccc1OC)Cc1c(O)ccc2ccccc12	–	–	9.5µM	–	–
Cc1ccc(/C=C/C(=O)Nc2ccc(S(=O)(=O)Nc3onc(C)c3C)cc2)cc1	–	–	38µM	–	–
CC(=O)Nc1ccc(S(=O)(=O)Nc2cc([N+](=O)[O-])ccc2C)cc1	–	–	6.7µM	–	–
CCOC(=O)c1c(NC(=O)Cn2cnc([N+](=O)[O-])n2)sc(C)c1C	–	–	23.8µM	–	–
Cc1nc(C)c(-c2csc(Nc3ccc(N)cc3)n2)s1	–	–	–	–	–

Screening data deposited in PubChem by National Center for Advancing Translational Sciences (NCATS).
